High-throughput results as filed in PubChem.
SK-BR-3 tox 24h: SK-BR-3 proliferation inhibitors, primary screen, cell-based, human, 24 h; SK-BR-3 viability, CellTiter-Glo ATP luminescence; stronger effect = lower value; viability, % at 10 µM; hit rate 0.47% among 41,000;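 active = viability at or below the median of all test compounds minus 3 SD, in both replicates if run twice, cut at about 45% in these data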;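 note: 100% = median untreated cell wells and 0% = median positive control drug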
WNV protease inh: inhibitors of WNV NS2B-NS3 protease, primary screen, biochemical, fluorogenic substrate; Genome polyprotein (West Nile virus), P06935; fluorogenic substrate Ex360/Em465; stronger effect = lower value; z-score (no concentration beside the values); hit rate 0.18% among 65,000; AID 577, 2007; in the data active = z-score below about -3
Target sequence (P06935 1371-1501 limits assumed): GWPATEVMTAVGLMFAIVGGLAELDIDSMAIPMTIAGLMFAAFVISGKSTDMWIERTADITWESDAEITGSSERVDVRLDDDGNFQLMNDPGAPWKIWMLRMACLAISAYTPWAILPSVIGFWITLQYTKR
Target sequence (P06935 1502-1679 limits assumed): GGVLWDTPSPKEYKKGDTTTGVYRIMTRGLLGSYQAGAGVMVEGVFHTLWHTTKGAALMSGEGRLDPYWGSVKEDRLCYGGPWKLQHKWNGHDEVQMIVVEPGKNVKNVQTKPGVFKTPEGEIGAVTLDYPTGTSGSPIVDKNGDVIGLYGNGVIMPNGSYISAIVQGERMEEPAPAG
mHtt clearance: clearance of mutant huntingtin inclusions, primary screen, imaging, HeLa Exon1htt(103Q)mCFP, confocal imaging; AID 853, 2007; aggregate imaging; zero = plate's median compound well; hit rate 0.42% among 47,000; inhibition, % at 1.5 µM;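 active = inhibition of aggregate fluorescence above about 70%, also judged a hit by eye on the cell image, limit read from the data, passing the limit was not always enough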;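 note: cells exposed to compound for three days before fixation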
The depositor's hits bear a star; . = not tested or not shown. Rows were chosen to be rich in hits. Some 0.64% of all compounds tested hit in one or more screens of this group.

SMILES | SK-BR-3 tox 24h | WNV protease inh | mHtt clearance
CCOC(=O)c1c(NC(=O)c2c(N)n(CCCOC)c3nc4ccccc4nc23)sc2c1CCCC2 | . | . | 13
O=C(c1ccccc1)c1cn(CC(=O)N2CCOCC2)c2ccccc12 | 94 | -0.88 | 22
O=c1c2ccccc2nc(N2CCCC2)n1-c1ccc(Cl)cc1 | 74 | 0.03 | .
CN1CCC(O)(c2ccccc2)C(C(=O)c2ccccc2)C1 (stereo not drawn) | . | -1.1 | .
CCC1(CC)C(=O)NC(=NCCc2c[nH]c3ccccc23)NC1=O | 123 | 0.59 | -6
CCn1c(O)c(C=Nc2ccc(N3CCOCC3)cc2)c(=O)n(CC)c1=S | . | . | -42
CCOC(=O)c1c(NC(=O)C(c2ccccc2)c2ccccc2)sc2c1C1CCN2CC1 | . | . | 75*
C[N+]12CCC(CC1)C(C#N)(N1CCOCC1)C2 (stereo not drawn) | 87 | -0.49 | .
CSc1nnc(C2CCNCC2)n1C | 103 | -1 | .
CCN1CCC(O)(c2ccccc2)C(C(=O)c2ccccc2)C1 (stereo not drawn) | . | . | 87*
CCCCCCn1c(N)c(C(=O)NCCN2CCOCC2)c2nc3ccccc3nc21 | 2.3* | 0.65 | -74
Cc1ccccc1OCCN=Cc1c(O)n(C)c(=O)n(C)c1=O | . | . | -16
CN1CCN(C(=O)COc2ccc3ccccc3c2Br)CC1 | 86 | 1.2 | .
CCn1c(O)c(C(=O)CC2NCCc3ccccc32)c(=O)n(CC)c1=S (stereo not drawn) | 3.2* | 0.81 | -18
O=C1NC(=O)[C@]2(Cc3ccccc3N3CCN(c4ccccc4)CC32)C(=O)N1Cc1ccccc1 (stereo partly drawn) | 82 | -4* | 5
O=C1NC(=O)C2(Cc3ccccc3N3CCCC32)C(=O)N1Cc1ccccc1 (stereo not drawn) | 75 | -1.1 | .
CC12CN3CN(C1)CC(c1ccccc1)(C3)C2=O | . | . | -56
CCCCCn1c(N)c(C(=O)NCCN2CCOCC2)c2nc3ccccc3nc21 | . | 0.53 | .
CCn1nc(-c2cccs2)nc2c(=O)n(C)c(=O)nc1-2 | 27* | -0.88 | .
Fc1ccccc1CCNCc1cccc(Cl)c1Cl | . | . | 35
CCCCc1ccc2[nH]cc(CCN)c2c1 | 46 | 0.24 | 75*
